# Inconclusive results are not listed. Entries that show only a call come without a potency. Unmarked numbers belong to inactive results. Active and inactive are the calls of the source. Unless noted, calls come from the whole dose curve; as a rule, active = well fitted curve in the direction sought with a large enough effect; inconclusive = small, poorly fitted or top-dose-only effect, or another doubt; inactive = no such curve, though single readings can be large; an effect the other way counts as inactive or inconclusive.
# How the values were obtained:
# [1] = Counterscreen qHTS for small molecule stabilizers of the endoplasmic reticulum resident proteome: GLuc-NoTag assay (AID 1508627); note: series mostly up to about 76 µM
# Outline: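 Secreted GLuc lacking the SERCaMP modification is measured in SH-SY5Y cells exposed to compound for 19 h and then to thapsigargin (100 nM, 4 h) to deplete ER calcium; hits retested at 11 concentrations, up to 76.6 uM.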
# [2] = target: Cytochrome P450 2D6 (Homo sapiens) (UniProt P10635); assay: Cytochrome P450 family 2 subfamily D member 6 (CYP2D6) small molecule antagonists: luciferase biochemical (cell-free) qHTS assay (AID 1645840; active = well fitted curve in the direction sought with a large enough effect in the repeat runs; an effect the other way counts as inactive or inconclusive; note: nearly all actives have a fitted effect of over 55% in size; note: potency is the fitted concentration of half-maximal effect)
# Sequence of Cytochrome P450 2D6 (Homo sapiens) (P10635 whole entry, looked up): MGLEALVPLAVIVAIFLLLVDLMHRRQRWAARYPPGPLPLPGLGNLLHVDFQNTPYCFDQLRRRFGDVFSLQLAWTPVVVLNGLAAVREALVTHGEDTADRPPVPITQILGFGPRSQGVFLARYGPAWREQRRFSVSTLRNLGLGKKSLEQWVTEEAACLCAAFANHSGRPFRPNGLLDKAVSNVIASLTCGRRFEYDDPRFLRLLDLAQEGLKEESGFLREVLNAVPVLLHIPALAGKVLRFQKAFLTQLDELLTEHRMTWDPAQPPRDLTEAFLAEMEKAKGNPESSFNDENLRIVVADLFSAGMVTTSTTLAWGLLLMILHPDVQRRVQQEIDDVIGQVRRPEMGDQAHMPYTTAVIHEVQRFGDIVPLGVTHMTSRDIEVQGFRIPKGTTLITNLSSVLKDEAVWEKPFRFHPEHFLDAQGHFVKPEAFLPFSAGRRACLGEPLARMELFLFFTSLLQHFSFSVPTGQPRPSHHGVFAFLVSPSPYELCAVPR
# Outline: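 P450-Glo CYP2D6 system: proluciferin substrate converted by enzyme to luciferin, read by luminescence proportional to activity. Enzyme-substrate mix with compound 10 min at room temperature, then NADPH regeneration 1 h before detection reagent.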
# [3] = target: Cytochrome P450 2C9 (Homo sapiens) (UniProt P11712); assay: Cytochrome P450 family 2 subfamily C member 9 (CYP2C9) small molecule antagonists: luciferase biochemical (cell-free) qHTS assay (AID 1645842; active = well fitted curve in the direction sought with a large enough effect in the repeat runs; an effect the other way counts as inactive or inconclusive; note: nearly all actives have a fitted effect of over 55% in size; note: potency is the fitted concentration of half-maximal effect)
# Sequence of Cytochrome P450 2C9 (Homo sapiens) (P11712 whole entry, looked up): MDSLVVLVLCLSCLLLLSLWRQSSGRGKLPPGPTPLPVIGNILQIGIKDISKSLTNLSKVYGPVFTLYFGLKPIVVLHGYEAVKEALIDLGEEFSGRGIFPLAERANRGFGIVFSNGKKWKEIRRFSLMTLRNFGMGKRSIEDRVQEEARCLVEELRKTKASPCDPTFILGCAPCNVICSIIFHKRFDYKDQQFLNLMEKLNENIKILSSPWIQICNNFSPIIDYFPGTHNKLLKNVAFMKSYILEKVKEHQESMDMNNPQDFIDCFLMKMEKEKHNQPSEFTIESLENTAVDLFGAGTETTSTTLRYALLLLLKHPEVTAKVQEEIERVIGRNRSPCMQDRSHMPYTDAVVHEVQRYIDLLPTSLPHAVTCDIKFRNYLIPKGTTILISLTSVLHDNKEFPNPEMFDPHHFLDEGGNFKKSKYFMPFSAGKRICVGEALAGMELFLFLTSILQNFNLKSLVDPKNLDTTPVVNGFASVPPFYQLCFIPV
# Outline: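 P450-Glo CYP2C9 system: proluciferin substrate with enzyme in mix containing 0.4% BSA, 10 min at room temperature, then NADPH regeneration solution added and incubated 1 h at 37C. Detection reagent stopped reaction; luminescence read after 20 min as RLU.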
# [4] = Confirmatory qHTS for small molecule stabilizers of the endoplasmic reticulum resident proteome: Secreted ER Calcium Modulated Protein (SERCaMP) assay (AID 1508628); note: nearly all actives have a fitted effect of over 40% in size; note: potency is the fitted concentration of half-maximal effect
# Outline: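 GLuc-SERCaMP-expressing SH-SY5Y cells, pretreated 16 h with compound, are challenged with thapsigargin to empty ER calcium stores; after 4 h, coelenterazine is added directly to the medium and luminescence is imaged.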
# [5] = Primary qHTS for small molecule stabilizers of the endoplasmic reticulum resident proteome: Secreted ER Calcium Modulated Protein (SERCaMP) assay (AID 1508630); note: potency is the fitted concentration of half-maximal effect
# Outline: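 The SH-SY5Y reporter protocol was run at 3 concentrations up to 38.3 uM (primary) or 11 concentrations (follow-up): 16 h compound, 100 nM thapsigargin for 4 h, then extracellular luciferase luminescence.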
# [6] = A High-Content qHTS Against Drug Library for the Identification of Small Molecules that Inhibit DYT1 Early Onset Primary Dystonia-Associated Cell Pathology (AID 1645839; calls by dose curve; note: series mostly up to about 46 µM)
# Outline: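 Induced EGFP-delE TorsinA cells are imaged after 48 h of compound treatment. Punctate fusion-protein distribution gives the %pathology value, while nuclei counts flag toxicity. Wild-type EGFP-hTOR1A cells define the normal pattern.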
# [7] = Cell Viability qHTS for small molecule stabilizers of the endoplasmic reticulum resident proteome (AID 1508629); details: cell viability counter-screen, 100 nM thapsigargin for final 4 h;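 note: compound exposure about 46 h in total before the viability read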
# Text: Assay Provider: Brandon K. Harvey Ph.D.
# National Institute on Drug Abuse, National Institutes of Health, Baltimore, MD
# Endoplasmic reticulum (ER) dysregulation is associated with human pathologies including neurodegenerative, cardiovascular, muscular, and diabetic conditions. Maintenance of ER calcium is critical for functions of the ER and its depletion can lead to loss of ER resident proteins, in a process termed exodosis. Therapeutic compounds capable of attenuating the redistribution of ER proteins under pathological conditions may slow or stop disease progression. To identify such compounds, we performed a quantitative high-throughput screen (qHTS) using the SERCaMP assay, which monitors secretion of ER resident proteins triggered by calcium depletion.
# SERCaMP was initially developed as a reporter of ER calcium homeostasis using a Gaussia luciferase with a modified signal peptide and carboxy-terminus (GLuc-SERCaMP), modifications that confer secretion of the reporter in response to ER calcium depletion (Henderson et al., 2014). The assay was used to screen 9,501 compounds, including a collection of drugs approved by the FDA (US), EMA (EU), NHI (Japan), and HC (Canada) regulatory agencies (Huang et al., 2011). Since the SERCaMP reporter reflects the exodosis phenomenon (Trychta et al., 2018a), compounds identified in the screen have the potential to prevent exodosis by different mechanisms such as stabilizing ER calcium or augmenting ERS retrieval.
# 1. Henderson, M.J., Wires, E.S., Trychta, K.A., Richie, C.T., and Harvey, B.K. (2014). SERCaMP: a carboxy-terminal protein modification that enables monitoring of ER calcium homeostasis. Mol Biol Cell 25, 2828-2839.
# 2. Huang, R., Southall, N., Wang, Y., Yasgar, A., Shinn, P., Jadhav, A., Nguyen, D.T., and Austin, C.P. (2011). The NCGC pharmaceutical collection: a comprehensive resource of clinically approved drugs enabling repurposing and chemical genomics. Sci Transl Med 3, 80ps16.
# 3. Trychta, K.A., Back, S., Henderson, M.J., and Harvey, B.K. (2018a). KDEL Receptors Are Differentially Regulated to Maintain the ER Proteome under Calcium Deficiency. Cell Rep 25, 1829-1840 e1826.
# SEQUENCE No. (1, 2, 3, etc.); […] (e.g., Cells, Incubation, Reagent, etc.); VALUE and DESCRIPTION.
# 1; Reagent; 5 uL; 1000 SH-SY5Y cells per wells
# 3; Compound; 23 nL; Control inhibitor / compound library
# 5; Reagent; 100 nM; Thapsigargin
# 7; Reagent; 5 uL; CellTiter-Glo (Promega)
# 8; Time; 10 min; room temperature
# 9; Detection; Luminescence; ViewLux imaging system
# NOTES (numbers refer to sequence above)
# 1; SH-SY5Y human neuroblastoma cells stably expressing GLuc-SERCaMP (SH-SY5Y-GLuc-ASARTDL) cells were seeded in 1,536 well white tissue culture treated plates (Corning, Cat# 7464) in DMEM-high glucose-sodium pyruvate (ThermoFisher Scientific, Cat #10569) supplemented with 10% bovine growth serum (Hyclone), 10 U/ml penicillin (Gibco), 10 ug/ml streptomycin (Gibco), and 20 mM HEPES.
# 2; Assay plates were incubated for 5 hr at 37C in a humidified incubator containing 5% CO2.
# 3; qHTS libraries (23 nl, final concentrations of 1.53 uM, 7.67 uM, 38.3 uM) or controls (neutral control: DMSO, positive control: dantrolene) were added using a Kalypsis pin-tool Robotic System equipped with 1536 pinheads.
# 4; Cells were then incubated for 42 hours at 37C, 5% CO2.
# 5; Thapsigargin was added at 100 nM to deplete ER calcium stores.
# 6; Cells were incubated for 4 hr (37C, 5% CO2).
# 7; Cell viability was measured using the CellTiter-Glo Luminescent Cell Viability Assay (Promega). Briefly, an equal volume of reagent was added to each well. Plates were rotated for 2 min.
# 8; Assay plates were incubated for 10 min at room temperature.
# 9; Luminescence was measured using a ViewLux CCD imaging system (Perkin Elmer) equipped with clear filters.
compound,measurement,setting,value
CCCOC(C(=O)OC1CCN(C)CC1)(c1ccccc1)c1ccccc1,outcome,[1],inactive
same,Potency,[2],3.47 µM (active)
same,Potency,[3],inactive
CN1[C@@H]2CC[C@H]1CC(OC(=O)c1c[nH]c3ccccc13)C2 (some centres undefined),outcome,[1],inactive
same,Potency,[4],inactive
same,Potency,[5],35.5 µM (active)
same,Potency,[6],inactive
same,Potency,[2],12.3 µM (active)
same,Potency,[3],inactive
CC(=O)OCC(=O)[C@@]1(O)[C@H](C)C[C@H]2[C@@H]3CCC4=CC(=O)C=C[C@]4(C)[C@@]3(F)[C@@H](O)C[C@@]21C,Potency,[5],inactive
same,Potency,[6],inactive
same,Potency,[2],inactive
CCCCCCCCCCCCCCCCCC(=O)OCC(O)CO (centres undefined),outcome,[1],inactive
same,Potency,[4],inactive
same,max response,[7],15.4%
same,Potency,[6],inactive
same,Potency,[2],inactive
same,Potency,[3],inactive
CC1=C(C(=O)OC(C)C)C(c2cccc([N+](=O)[O-])c2)C(C(=O)OC2CN(C(c3ccccc3)c3ccccc3)C2)=C(N)N1 (centres undefined),Potency,[4],28.2 µM (active)
same,max response,[7],-0.744%
same,Potency,[2],9.77 µM (active)
same,Potency,[3],1.95 µM (active)
C/C=C/c1ccc(OC)cc1,Potency,[5],inactive
same,Potency,[6],inactive
same,Potency,[2],inactive
CC1=C(C(=O)O)N2C(=O)[C@@H](NC(=O)[C@H](N)c3ccc(O)cc3)[C@H]2SC1,Potency,[5],inactive
same,Potency,[6],inactive
same,Potency,[2],inactive
CC(=O)c1ccc2c(c1)N(CCCN1CCC(CCO)CC1)c1ccccc1S2,outcome,[1],inactive
CC(=O)Oc1ccc(C(=C2CCCCC2)c2ccc(OC(C)=O)cc2)cc1,Potency,[4],inactive
same,Potency,[2],15.5 µM (active)
same,Potency,[3],9.77 µM (active)
CN=C(NC#N)NCCSCc1csc(N=C(N)N)n1,Potency,[5],inactive
same,Potency,[6],inactive
CN1CCN(CCCN2c3ccccc3Sc3ccc(S(=O)(=O)N(C)C)cc32)CC1,max response,[7],-9.17%
same,Potency,[2],11 µM (active)
CC(=O)OCC(=O)[C@@]1(OC(C)=O)[C@@H](C)C[C@H]2[C@@H]3C[C@H](F)C4=CC(=O)C=C[C@]4(C)[C@@]3(F)[C@@H](O)C[C@@]21C,Potency,[5],inactive
same,Potency,[6],inactive
same,Potency,[2],inactive
CN(C)/N=N/c1nc[nH]c1C(N)=O,Potency,[5],inactive
same,Potency,[6],inactive
CC/C(=C(/CC)c1ccc(O)cc1)c1ccc(O)cc1,Potency,[5],inactive
CCN1CCN(c2cc3c(cc2F)c(=O)c(C(=O)O)cn3C2CC2)CC1,outcome,[1],inactive
same,Potency,[4],inactive
same,max response,[7],21.1%
same,Potency,[5],1.12 µM (active)
same,Potency,[6],inactive
same,Potency,[2],inactive
same,Potency,[3],inactive
N[C@H](Cc1c[nH]c2ccccc12)C(=O)O,Potency,[5],inactive
same,Potency,[6],inactive
CC(Cc1ccccc1)(NC(=O)CN)c1ccccc1 (centres undefined),Potency,[5],inactive
same,Potency,[6],inactive
Nc1nc2ncc(CNc3ccc(C(=O)N[C@@H](CCC(=O)O)C(=O)O)cc3)nc2c(=O)[nH]1,outcome,[1],inactive
same,Potency,[4],inactive
same,max response,[7],22.5%
same,Potency,[6],inactive
same,Potency,[2],inactive
same,Potency,[3],inactive
